SKKanGAS inh: inhibitors of SKKanGAS S. pyogenes growth in kanamycin (SK-promoter or general growth effect). BacTiter-Glo, 6 h. inhibition, % at 7.5 µM. actives 1.3% (n = 300,000). AID 1662;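 active means mean replicate score, as percent of positive control median, at least 50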;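 further: strain carries kanamycin resistance gene driven by streptokinase promoter and grows in 40 µg/ml kanamycin; loss of luminescence reflects streptokinase promoter inhibition or plain growth inhibition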
tim23-1 inh: tim23-1 yeast growth inhibition | inhibition, % at 20 µM | actives 1.3% (n = 330,000) | S. cerevisiae tim23-1 growth, BacTiter-Glo luminescence, 24 h;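 active means growth inhibition of the mutant yeast at or above 50%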;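 further: temperature-sensitive mutant grown at 25 °C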
tim10-1 inh: growth inhibitors of tim10-1 mutant yeast. S. cerevisiae tim10-1 ts strain growth, BacTiter-Glo, 24 h. inhibition, % at 20 µM. actives 2.2% (n = 330,000);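 active means inhibition of at least 40%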;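 further: mutant grown at 25 °C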
TIM10 inh: growth inhibitors of TIM10 yeast strain; inhibition, % at 10 µM; actives 1.4% (n = 330,000); S. cerevisiae TIM10 strain growth, BacTiter-Glo luminescence, 24 h;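 active means inhibition of 40% or more at the single tested concentration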;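 further: wild-type TIM10 isogenic control strain grown at permissive 25 °C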
NALP3 yeast inh: inhibitors of NALP3 inflammasome in yeast. Yeast reconstituted NLRP3/ASC/caspase-1, beta-gal luminescence, 24 h. inhibition, % at 10 µM. actives 0.39% (n = 330,000). AID 2825;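 active means inhibition of 50% or more; inactive means inhibition below 50%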
PfHsp90 yeast 2: growth inhibition of yeast expressing Plasmodium Hsp90; inhibition, % at 9.4 µM; actives 0.32% (n = 310,000); S. cerevisiae expressing PfHsp90, BacTiter-Glo ATP, 48 h; yeast lacking PDR1 and PDR3 efflux regulators;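 active means every replicate shows inhibition above about 80%, whatever the replicate mean, limit read from the data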
tim23-1 conf: confirmation of tim23-1 mutant yeast growth inhibitors; inhibition, % at 20 µM; shares compounds with tim23-1 inh; S. cerevisiae tim23-1 growth, BacTiter-Glo luminescence, 24 h; actives 83% (n = 4,400);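 active means inhibition above about 39% in either of two replicate wells at 20 µM, limit read from the data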;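 further: temperature-sensitive tim23-1 mutant grown at 25 °C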
Numbers stand for hits; . = inactive; / = not tested or not shown. Only some compounds are listed: those with a hit (about 4.5% of all), similar ones and a draw of the others.

SMILES	SKKanGAS inh	tim23-1 inh	tim10-1 inh	TIM10 inh	NALP3 yeast inh	PfHsp90 yeast 2	tim23-1 conf
CC12CCC(C(=O)NNc3ccccc3)(C(=O)C1=O)C2(C)C (configuration not stated)	.	.	.	.	.	.	/
Cc1cccc(C(CC(=O)N2CCCC2)c2ccccc2)c1O (configuration not stated)	.	.	.	.	.	.	/
N#C/C(=C\c1ccccc1)C(=O)Nc1ccccn1	.	53	.	.	.	.	.
Cc1cc(C)c(NC(=O)CN(C)CC(=O)N(C)CC(=O)Nc2c(Cl)cccc2Cl)c(C)c1	/	.	.	.	.	.	/
CC1(C)C(=O)Nc2ccccc2N1C(=O)COC(=O)c1ccc(NC(N)=O)cc1	/	.	.	.	.	.	/
CCn1cc(Br)c(C(=O)Nc2cccc(Cl)c2)n1	.	59	.	.	.	.	52
Cc1ccc(S(=O)(=O)N(C(=O)c2ccncc2)c2ccc(OC(=O)c3ccncc3)c3ccccc23)cc1	.	.	.	.	.	.	/
COc1ccc(N=c2cc(-c3ccc(OC)cc3)oc3ccccc23)cc1	.	50.9	.	.	.	.	39.1
COc1ncc(C2=CC(=O)CC(C)(C)C2)cn1	/	.	.	.	.	.	/
CCOC(=O)c1sc(S(C)(=O)=O)c2c1CC(C)(C)C/C2=N/O	.	.	.	.	.	/	/
Fc1cccc(NC(=S)NNc2ccccc2)c1	.	59	.	.	.	.	.
Cc1cnc(NC(=O)c2ccc(F)c(S(=O)(=O)N3CCOCC3)c2)s1	/	.	.	.	.	.	/
N#C/C(=C\c1ccccc1)C(=O)Nc1cccnc1	.	50	.	.	.	.	50
COc1ccccc1C(=O)Nc1cccc(S(=O)(=O)N2CCCC2)c1	.	98	.	.	.	.	.
Oc1ccc(-c2csc(Nc3ncccn3)n2)c(O)c1	.	.	.	.	.	.	/
Cc1ccccc1OCCCSc1nc2ccccc2[nH]1	.	67.7	.	.	.	.	64.0
S=C1CCC(c2ccc(Cl)cc2)=NN1c1ccccc1	.	50	.	.	.	.	.
Cc1cccc(N2C(=O)c3ccc(C(=O)Nc4c[nH]c(=O)[nH]c4=O)cc3C2=O)c1	.	.	.	.	.	.	/
CCOc1ccc(NC2c3ccccc3C(=O)N2Cc2ccc3c(c2)OCO3)cc1 (configuration not stated)	.	.	.	.	.	.	/
O=[N+]([O-])c1cc(Br)c(Nc2ccccc2)c([N+](=O)[O-])c1	.	54	.	.	.	120	.
Cc1cc(=O)c2cc(NC(=O)c3ccccc3Cl)ccc2[nH]1	.	.	.	.	.	.	/
CC(C)COc1ccc(-c2nn(-c3ccccc3)cc2CO)cc1	.	.	.	.	.	.	/
COc1cccc2sc3cc(NCc4ccc(C)o4)ccc3c(=O)c12	/	68	.	.	.	.	66
N#C/C(=C\c1ccc(Sc2nc3ccccc3[nH]2)o1)c1ccccc1	.	51	.	.	.	.	41
Cc1ccc2[nH]c3c(c2c1)CN(C(=O)CN1CCN(c2cccc(C)c2C)CC1)CC3	.	60.1	.	.	.	.	.
SMILES	SKKanGAS inh	tim23-1 inh	tim10-1 inh	TIM10 inh	NALP3 yeast inh	PfHsp90 yeast 2	tim23-1 conf
CN(C)C(CNC(=S)Nc1cccc(Cl)c1)c1cccnc1 (configuration not stated)	.	.	.	.	.	.	/
CC(C)(C)c1ccc(/C=C(\C#N)C(=O)Nc2ccccn2)cc1	.	55	.	.	.	.	61
Cc1nc2ccc(S(=O)(=O)Nc3cc(-c4nc5cccnc5s4)ccc3C)cc2s1	.	60	.	.	.	.	55
O=C(CNC(=O)C12CC3CC(CC(C3)C1)C2)OCc1ccc(F)cc1Cl	/	51.6	.	.	.	.	60.5
NC(=O)c1ccc(N=Cc2c(O)ccc3ccccc23)cc1	.	57.3	.	.	.	.	45.0
COc1ccc(Cl)cc1C(=O)Nc1ccc2c(c1)OCCO2	.	.	.	.	.	.	/
CN1CCc2nc3sc(C(=O)C45CC6CC(CC(C6)C4)C5)c(N)c3cc2C1	/	90	.	.	.	129	85
Cc1occc1C(=O)N/N=C/C(Br)=C\c1ccccc1	.	63	.	.	.	.	67
Oc1ccc(/C=N/Nc2cc(N3CCCC3)nc(N3CCCC3)n2)cc1	.	.	.	.	.	.	/
Cc1cc2cc(CNC(=O)c3ccc(C)c([N+](=O)[O-])c3)ccc2[nH]1	.	62	.	.	.	162	56
CC(NC(=O)/C=C/c1cnc2ccccc2n1)C12CC3CC(CC(C3)C1)C2 (configuration not stated)	.	60	.	.	.	.	50
CNC(=O)C12CCC(C)(c3nc4cc(C)c(C)cc4nc31)C2(C)C (configuration not stated)	.	.	.	.	.	.	/
Cc1ccc(NC(=O)CSc2nnc(COc3ccccc3F)n2N)cc1S(=O)(=O)N1CCOCC1	/	/	/	/	/	.	/
Cc1ccc(S(=O)(=O)N2C[C@@H]3[C@H]4CC[C@H](C4)[C@@H]3[C@@H](C)[C@@H]2c2ccco2)cc1	/	.	.	.	/	.	/
COC(=O)Cc1ccc(NC(=S)N2CCC(Cc3ccccc3)CC2)cc1	.	.	.	.	.	.	/
Oc1ccc(Nc2ccnc3cc(Cl)ccc23)cc1	.	.	.	.	.	.	/
COc1ccc(OC)c(NC(=O)c2csc(Cl)c2OC)c1	.	59	.	.	.	.	44
Cc1cccc(N2CCN(S(=O)(=O)c3ccc(Cl)nc3)CC2C)c1 (configuration not stated)	/	.	.	.	.	/	/
COc1cccc(CNc2ccc(N3CCCCC3)cc2)c1OC	/	.	.	.	.	.	/
CC(=O)Nc1cccc(C(=O)/C=C/c2ccc(C)cc2)c1	.	.	.	.	.	.	/
Cc1ccc(Oc2ccc(S(=O)(=O)N3CCOCC3)cc2C(N)=O)cc1C	.	.	.	.	.	.	/
O=[N+]([O-])c1ccc(CNc2cccc(Cl)c2)s1	.	57	.	.	.	.	56
CC1=C(C(=O)OC(C)C)C(c2cncc(-c3ccc(F)cc3)c2)C(C#N)=C(N)O1 (configuration not stated)	.	50	.	.	.	.	.
CN(Cc1cc(Cl)cc(Cl)c1)CC(C(=O)c1ccccc1)c1ccccc1 (configuration not stated)	/	/	/	/	/	.	/
Cc1cccc(N2CCN(C(=O)C3CCN(S(=O)(=O)c4cccc5cccnc45)CC3)CC2C)c1 (configuration not stated)	.	.	.	.	.	.	/

Bioassay records as filed in PubChem BioAssay.
